D2 ag-1 – D2 dopamine receptor (human) agonism | P14416 | AID 485358 | 0.53% of 340,000 active | HEK293 T-REx D2 cells, calcium flux agonist mode | activation, % at 2 µM;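 active means activation over 3 SD above normal in the single-dose calcium agonist read, cut at about 30% in these data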; further: 0% is about no effect
Target sequence (P14416 whole entry, looked up): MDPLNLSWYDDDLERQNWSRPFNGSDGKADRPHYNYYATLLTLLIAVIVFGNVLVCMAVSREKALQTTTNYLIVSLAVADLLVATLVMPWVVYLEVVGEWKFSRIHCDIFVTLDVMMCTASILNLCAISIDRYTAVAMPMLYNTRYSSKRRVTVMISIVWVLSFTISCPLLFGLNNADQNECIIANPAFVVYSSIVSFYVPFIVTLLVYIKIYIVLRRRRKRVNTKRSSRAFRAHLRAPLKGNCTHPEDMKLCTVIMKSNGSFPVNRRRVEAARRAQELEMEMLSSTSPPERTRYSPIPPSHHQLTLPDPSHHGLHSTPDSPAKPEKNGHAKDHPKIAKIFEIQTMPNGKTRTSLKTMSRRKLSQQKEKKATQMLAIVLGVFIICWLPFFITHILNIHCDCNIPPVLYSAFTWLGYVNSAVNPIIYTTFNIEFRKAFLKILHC
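In this primary screen, compounds producing a positive calcium signal within 180 s of addition to tetracycline-induced, force-coupled HEK293 Trex D2 cells are flagged; cells are dye-loaded with a no-wash calcium kit beforehand.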
D2 PAM-1 – potentiates the human D2 dopamine receptor allosterically. DiscoveRx D2 beta-arrestin cells, luminescence, 90 min; 100% = 57 uM dopamine signal. 0.23% of 360,000 active. potentiation, % (test concentration not listed). AID 624464; in the data active means potentiation above about 50%; inconclusive means mostly about 30% to 49%
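PathHunter beta-arrestin assay in DiscoveRx D2 cells. Compounds were added with an EC20 of dopamine (50 nM final) for 90 min at 37 deg C. Luminescence was read 1 h after detection reagent, with 57 uM dopamine as the EC100 control.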
D2 PAM-2 – positively modulates the human D2 dopamine receptor allosterically | potentiation, % at 10 µM | P14416 | 0.34% of 340,000 active | HEK293 T-REx D2, calcium flux, EC20 dopamine potentiation | AID 485347;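 active means potentiation over 3 SD above the plate norm, cut at about 30% in these data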; further: 0% is about no effect
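Tetracycline-induced Hek293 Trex D2 cells, force-coupled to calcium, loaded with no-wash calcium dye. Compound added with 180 s kinetic read for agonism, then EC20 dopamine and a further 180 s read for potentiation.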
D2 antag – antagonists of human D2 dopamine receptor; P14416; HEK293 TREx D2 cells, calcium flux, dopamine EC80; inhibition, % at 10 µM; 2% of 340,000 active; in the data active means inhibition above about 30%; inactive means below that, where a call was filed; further: 0% is about no effect
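HEK293 T-REx D2 cells, tet-induced, calcium dye no-wash. Cpd pintool add, 180 s kinetic, then EC80 DA, 180 s kinetic. Ca flux read.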
D2 ag-2 – human D2 receptor agonism in beta-arrestin assay | activation, % (concentration not given with the values) | 0.084% of 360,000 active | DiscoveRx PathHunter D2 beta-arrestin, luminescence, 90 min; 100% = 57 uM dopamine signal; in the data active means activation above about 40%; inconclusive means between about 15% and that limit
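DiscoveRx PathHunter D2 beta-arrestin cells (2,100/well) attached overnight, then compound-stimulated 90 min at 37 C in HBSS/10 mM HEPES/0.1% Tween-20 buffer; beta-galactosidase complementation read by luminescence after 1 h at ambient temperature. Dopamine 57 uM final (EC100) as control.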
D3 ag – D3 receptor agonism confirmed, beta-arrestin readout. shares compounds with D2 ag-1. DiscoveRx D3 beta-arrestin cells, luminescence, 90 min. Potency, µM (highest dose often 76.9 µM), for the others: at the top dose activation, most hits filed as activators. 4% of 2,300 active. AID 720506;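 further: potency means the concentration at half of the fitted maximal effect; 100% = dopamine control response; nearly all actives have a fitted effect of over 70% in size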
D2 ag-3 – activates human D2 dopamine receptor in D3 counterscreen. shares compounds with D2 ag-1. DiscoveRx PathHunter D2 beta-arrestin, luminescence, 90 min; response scale: percent relative to full dopamine signal. Potency, µM (top dose mostly 76.9 µM), inactives show at the top dose activation, actives largely listed as activators. 5.9% of 2,300 active. AID 720507; further: potency means the concentration at half of the fitted maximal effect; % of control where 0% means no effect; nearly all actives have a fitted effect of over 70% in size
Starred values were filed as active, the others as inactive; ? = inconclusive; · = no result shown. In the library only some 2.4% were active in any assay of this set; here they are far more common. Unless noted, the call rests on the fitted dose curve; in most records, active means well fitted activation curve with a large enough effect; inconclusive means small, poorly fitted or top-dose-only effect; inactive means flat fitted curve, though single readings scatter.

SMILES	D2 ag-1	D2 PAM-1	D2 PAM-2	D2 antag	D2 ag-2	D3 ag	D2 ag-3
CCOC(=O)c1c(C)n(C)c2ccc(OCC(O)CNCCc3ccccc3)cc12 (stereo not given)	2	-25	-12	31*	1	-7%	-3%
Cc1cc(/C=C(\C#N)C(N)=O)c(C)n1-c1ccc(N2CCOCC2)c([N+](=O)[O-])c1	55*	16	5	4	4	21%	8%
c1ccc(CN2CCN(c3ncccn3)CC2)cc1	86*	?	-25	84*	56*	?	2.5µM*
COc1cccc(OCC(O)CN2CCN(c3ccc(F)cc3)CC2)c1 (stereo not given)	34*	-13	-20	80*	1	10%	3%
Cc1ccc(S(=O)(=O)C(CNS(=O)(=O)c2cc(F)ccc2F)c2cccs2)cc1 (stereo not given)	-1	·	-1	·	·	·	·
CCOC(=O)c1sc(NC(=O)CSc2n[nH]c(-c3ccc(Cl)cc3Cl)n2)c(C#N)c1C	0	-3	31*	6	-1	·	·
C/C=C(\C)CN1CCN(c2ccccc2F)CC1	38*	-9	-11	65*	11	3%	19%
COc1ccc(C(=O)NCCc2ccccn2)cc1S(=O)(=O)Nc1ccc(Br)cc1	0	5	-3	-8	-4	·	·
CCCCCCc1cc2cc(-c3nnc(-c4cccc(Cl)c4)o3)c(=O)oc2cc1O	18	·	-5	·	·	·	·
CC[C@@]1(C(=O)OC)N[C@H](CN(C)C(=O)c2ccc(C(C)(C)C)cc2)[C@@H]2C(=O)N(Cc3ccccc3)C(=O)[C@@H]21	·	2	·	·	2	·	·
COc1ccc(NC(=S)N2CCN(C(=O)c3ccco3)CC2)c(OC)c1	10	-11	-1	2	1	·	·
CCC(C)NCCCCOc1ccc(Cl)cc1C (stereo not given)	·	-26	·	·	-4	·	·
COc1ccc2cc3cc(C(=O)NCCN4CCc5ccccc5C4)sc3nc2c1	72*	-13	-28	19	3	-8%	?
COc1cc(C2CC(=O)Oc3c(C(CCN4CCN(c5ccccc5)CC4)c4ccc(N(C)C)cc4)c(OC)cc(OC)c32)cc(OC)c1OC (stereo not given)	0	-15	-9	-3	15	·	·
O=C(NCc1ccc(F)cc1)C1CCCN1S(=O)(=O)c1cccc2nsnc12 (stereo not given)	0	-6	10	0	-2	·	·
Cn1c(=O)c(C(=O)COC(=O)c2cc(C(F)(F)F)nc3ccccc23)c(N)n(Cc2ccccc2)c1=O	1	·	-1	5	·	·	·
CCCCc1ccc(S(=O)(=O)NC(=O)C2(C)CCN2C(=O)CC2CC2)cc1 (stereo not given)	·	-16	·	·	-4	·	·
O=C(c1ccccc1Cl)N(Cc1ccco1)Cc1ccco1	-1	·	5	·	·	·	·
Cc1oc2cc(O)ccc2c(=O)c1Oc1ccccc1	0	-17	5	17	-3	·	·
CC(CCc1ccccc1)NC(=O)CN1CCc2ccccc2C1 (stereo not given)	71*	4	-17	68*	15	-4%	?
CCN(CC)Cc1c(C(=O)N/N=C/c2ccc(OCc3ccccc3C)cc2)nnn1-c1nonc1N	-1	-15	0	-12	3	·	·
CCOc1ccc(CC(=O)Nc2c(C(=O)c3ccc(C)cc3)oc3ccccc23)cc1OCC	0	·	14	·	·	·	·
CCOC(=O)c1cccc(OCC(O)CNCCOc2ccccc2F)c1 (stereo not given)	81*	4	-31	83*	47*	15%	?
O=C(O)CCn1cc(-c2ccc(F)cc2)nc1-c1ccncc1	·	-7	·	·	-1	-13%	-5%
CN(c1ccc(C(=O)N2CCN(Cc3ccccc3)CC2)cc1)S(=O)(=O)c1ccc(Cl)cc1	65*	-16	-25	90*	?	4%	?
SMILES	D2 ag-1	D2 PAM-1	D2 PAM-2	D2 antag	D2 ag-2	D3 ag	D2 ag-3
COc1cccc(-c2c(C(=O)N/N=C/c3cccs3)nnn2-c2nonc2N)c1	3	-4	23	21	-7	-13%	-5%
O=C(CCc1nnc2n(Cc3ccc(F)cc3)c(=O)c3ccccc3n12)N1CCN(c2ccccn2)CC1	53*	-6	-27	12	-5	-13%	-8%
CC(Sc1ccccc1)C(=O)NCCc1ccccc1 (stereo not given)	2	1	1	0	0	·	·
O=c1[nH]cc(NCc2ccccc2)c(=O)[nH]1	·	-10	·	·	0	·	·
CC1CC1C(=O)Nc1ccc(S(=O)(=O)N2CCCCC2)cc1 (stereo not given)	·	-22	·	·	-2	1%	3%
CCC(Oc1ccccc1)C(=O)NC1C(=O)N2C1SC(C)(C)C2C(=O)O (stereo not given)	0	4	5	-1	4	·	·
Cc1onc(-c2ccccc2)c1C(=O)NNC(=S)NC(=O)/C=C/c1ccccc1	31*	-42	-7	-16	-13	-29%	-10%
Cc1cc(NC(=O)c2ccccc2F)on1	68*	-3	-19	-2	4	0%	-4%
